Data on seven molecules can be found in PubChem BioAssay (Tox21).

A number with no mark means an inactive call. Results filed as inconclusive are left out. Calls of active or inactive are those of the source. Unless noted, calls follow the shape of the dose curve; as a rule, active = well fitted curve in the direction sought with a large enough effect in the repeat runs; inconclusive = weak or mixed curves; inactive = no such curve, though single readings can be large; an effect the other way counts as inactive or inconclusive.

Test [1] has as its target Nuclear receptor subfamily 1 group I member 3 (Homo sapiens) (UniProt Q14994). Nature of the test: qHTS assay to identify small molecule agonists of the constitutive androstane receptor (CAR) signaling pathway (AID 1224839). Also: nearly all actives have a fitted effect of over 15% in size. Also: potency is read from the fitted curve at half-maximal effect. Summed up: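 A 15-concentration quantitative screen uses HepG2 cells co-transfected stably with human CAR and CYP2B6-2.2kb reporter. Treatment lasts 24 h with 0.75 uM PK11195 final present; ONE-Glo luminescence is the signal.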

Test [2] is described as follows: qHTS assay to identify small molecule antagonists of the estrogen related receptor signaling pathway with the pleiotropic PPARgamma coactivator (PGC) from Tox21 10K library - cell viability counter screen (AID 1224840; active = well fitted cell-killing curve with a large enough effect in the repeat runs, not every such curve was filed as active; also: nearly all actives have a fitted effect of over 40% in size). Summed up:
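Fluorescence read-out of CellTiter-Fluor viability reagent, added after cells had been exposed to compound in DMSO for 17.5 h at 37 C; 30 min development at 37 C/5% CO2. Cells: PGC/ERR line, 2,000/well.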

Test [3] in a line: qHTS assay to identify small molecule antagonists of the estrogen related receptor signaling pathway with the pleiotropic PPARgamma coactivator (PGC) from Tox21 10K library (AID 1224841; call rule not given here; also: actives are mostly falling curves and most rising ones were filed inactive; nearly all actives have a fitted effect of over 50% in size). In short, it runs like this:
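Luminescence read-out (One-Glo luciferase reagent, 30 min at room temperature) from PGC/ERR cells exposed to DMSO-dissolved test compounds for 18 h at 37 C; cells, 2,000 per well, had been preincubated 6 h before compound transfer.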

Test [4] is described as follows: qHTS assay to identify small molecule agonists of the estrogen related receptor signaling pathway with the pleiotropic PPARgamma coactivator (PGC) from Tox21 10K library (AID 1224842). Also: nearly all actives have a fitted effect of over 15% in size. Summed up: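 PGC/ERR reporter cell line, 2,000 cells per well, incubated 6 h at 37 C before 23 nL compound in DMSO was added. After 18 h at 37 C, One-Glo luminescence read following 30 min at room temperature.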
For orientation: In qHTS, concentration-response curves come from the screen itself.

The nature of test [5]: qHTS assay to identify small molecule agonists of the hypoxia (HIF-1) signaling pathway - cell viability counter screen (AID 1224844; calls by dose curve; also: nearly all actives have a fitted effect of over 50% in size). Summed up:
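CellTiter-Glo luminescence read-out, 30 min RT, taken in the same wells as the beta-lactamase HRE reporter assay; HRE-bla ME-180 cells, 0.5% dialyzed FBS, 17 hr compound treatment at 37C, 5% CO2.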

A short description of test [6]: qHTS assay to identify small molecule antagonists of the estrogen related receptor (ERR) signaling pathway from Tox21 library (AID 1224848). Also: nearly all actives have a fitted effect of over 50% in size. In short, it runs like this: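 Compounds dissolved in DMSO are pin-transferred onto ERR reporter cells (2,000 per well) that have settled for 6 h at 37 C. Plates then incubate 18 h at 37 C before ONE-Glo luciferase reagent and a luminescence read 30 min later.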

Test [7] in a line: qHTS assay to identify small molecule agonists of the estrogen related receptor (ERR) signaling pathway from Tox21 library (AID 1224849; calls by dose curve; also: nearly all actives have a fitted effect of over 15% in size). The following applies: ERR reporter cell line, ONE-Glo luciferase, 18 h; at 92.4 µM (top of the series) unless noted. In short, it runs like this:
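Luminescence readout (ONE-Glo, 30 min RT) after 18 h compound exposure at 37 C of NTP-supplied ERR reporter cells; cells were plated 6 h before compound addition by pin tool.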

A short description of test [8]: qHTS RealTime-Glo MT Cell Viability Assay in HepG2 cells - 24 hour (AID 1224867). Also: nearly all actives have a fitted effect of over 50% in size. Summed up:
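Cells + NanoLuc/prosubstrate dispensed (600 cells/well) → 5 h at 37 C/5% CO2 → compounds in DMSO transferred → 40 h incubation at 37 C, luminescence read at 0, 8, 16, 24, 32, 40 h.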

Test [9] in a line: qHTS RealTime-Glo MT Cell Viability Assay in HEK293 cells - 32 hour (AID 1224868). Also: nearly all actives have a fitted effect of over 50% in size. Also: potency is read from the fitted curve at half-maximal effect. In short, it runs like this:
(§1)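 Tox21 10K qHTS, HEK293, 600 cells/well, RealTime-Glo reagent co-dispensed with cells; 5 h preincubation, compound by pintool, 37 C, luminescence at 0–40 h.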

A short description of test [10]: A CellTox Green Cytotoxicity Assay to monitor cytotoxicity in HEK293 cells - 0 hour (AID 1224869). Also: nearly all actives have a fitted effect of over 50% in size. In short, it runs like this: (§2)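 Read-out: fluorescence of a cell-impermeant cyanine dye staining DNA of dead cells, proportional to cytotoxicity. HEK293, 600 cells/well with reagent, compound (23 nL DMSO) added after 5 h; reads at 0, 8, 16, 24, 32, 40 h.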
The nature of test [11]: qHTS RealTime-Glo MT Cell Viability Assay in HepG2 cells - 40 hour (AID 1224870). Also: nearly all actives have a fitted effect of over 50% in size. Summed up:
(§3)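 HepG2 cells (600/well) mixed with RealTime-Glo MT reagent, settled 5 h at 37 C/5% CO2 before compound addition. Nonlytic NanoLuc luminescence from viable-cell prosubstrate reduction read repeatedly during 40 h treatment at 37 C.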

Test [12] is described as follows: A CellTox Green Cytotoxicity Assay to monitor cytotoxicity in HEK293 cells - 40 hour (AID 1224871). Also: nearly all actives have a fitted effect of over 45% in size. Summed up:
as §2

Test [13] in a line: qHTS RealTime-Glo MT Cell Viability Assay in HEK293 cells - 16 hour (AID 1224872). Also: nearly all actives have a fitted effect of over 50% in size. Also: potency is read from the fitted curve at half-maximal effect. In short, it runs like this:
as §1

Test [14] is described as follows: qHTS RealTime-Glo MT Cell Viability Assay in HepG2 cells - 8 hour (AID 1224873). Also: nearly all actives have a fitted effect of over 55% in size. Summed up: as §3
Test [15] is described as follows: qHTS RealTime-Glo MT Cell Viability Assay in HEK293 cells - 40 hour (AID 1224874). Also: nearly all actives have a fitted effect of over 50% in size. Also: potency is read from the fitted curve at half-maximal effect. The following applies: RealTime-Glo luminescence; max response: hits give low values. In short, it runs like this: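 Luminescence readout at each listed time point; HEK293, 600 cells/well, RealTime-Glo MT reagent added with cells; compounds pinned (23 nL in DMSO) after 5 h at 37 C; continuous culture at 37 C.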

Test [16] is described as follows: A CellTox Green Cytotoxicity Assay to monitor cytotoxicity in HEK293 cells - 24 hour (AID 1224875). Also: nearly all actives have a fitted effect of over 45% in size. In short, it runs like this: as §2
Test [17] can be described thus: qHTS assay to identify small molecule agonists of H2AX (AID 1224845; active = well fitted activation curve with a large enough effect in the signal ratio in the repeat runs, not every such curve was filed as active; the % refers to the signal ratio). In short, it runs like this:
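Wild-type CHO-K1 cells, plated overnight, exposed 3hr at 37C to 15 concentrations (0.76% DMSO final). Lysed, then HTRF anti-pH2AX (S139) cryptate and anti-H2AX-d2 antibodies, 24 hr room temperature; 665/620 nm emission read.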

Test [18] can be described thus: qHTS assay to identify small molecule agonists of H2AX - cell viability counter screen (AID 1224847; calls by dose curve; also: top concentration of the series differs between compounds; nearly all actives have a fitted effect of over 30% in size). In short, it runs like this: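 We seed wild-type CHO-K1 cells overnight, treat them for 3 hr at 37C with compounds in 15-concentration series, and quantify remaining viability by CellTiter-Glo luminescence.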
The target of test [19] is Thyrotropin receptor (Homo sapiens) (UniProt P16473). The experiment in a line: qHTS assay to identify small molecule agonists of the thyroid stimulating hormone receptor (TSHR) signaling pathway (AID 1224843; calls by dose curve; also: nearly all actives have a fitted effect of over 45% in size). Summed up: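 HEK293/TSHR, 800 cells/well; cpd 30 min RT; add cAMP-d2 + anti-cAMP-cryptate, 1 h RT; fluorescence read on plate reader. 15-pt titration, n=3.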
Test [20] can be described thus: qHTS assay to identify small molecule agonists of the hypoxia (HIF-1) signaling pathway (AID 1224846; active = well fitted activation curve with a large enough effect in the signal ratio in the repeat runs, not every such curve was filed as active; the % refers to the signal ratio). Summed up: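 Beta-lactamase FRET read-out (CCF4-AM substrate) from ME-180 cells carrying an HRE-driven bla reporter, after 17 hrs compound exposure at 37C/5% CO2. Cells were seeded at 2,000 per well in 0.5% dialyzed FBS medium and preincubated 5 hrs.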
% is scaled to controls: 0 for no effect and ±100 for the full control effect.

Chain of Nuclear receptor subfamily 1 group I member 3 (Homo sapiens) (Q14994 whole entry, looked up): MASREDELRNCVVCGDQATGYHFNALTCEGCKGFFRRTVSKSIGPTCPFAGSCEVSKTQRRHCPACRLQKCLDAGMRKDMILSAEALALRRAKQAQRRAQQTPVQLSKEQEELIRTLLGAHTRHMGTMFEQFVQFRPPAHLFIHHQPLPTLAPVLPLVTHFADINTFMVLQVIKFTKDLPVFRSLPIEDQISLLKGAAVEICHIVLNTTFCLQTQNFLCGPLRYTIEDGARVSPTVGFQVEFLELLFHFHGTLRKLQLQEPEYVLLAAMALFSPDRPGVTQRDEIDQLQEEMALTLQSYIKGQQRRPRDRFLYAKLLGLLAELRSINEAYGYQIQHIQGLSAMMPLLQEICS
Chain of Thyrotropin receptor (Homo sapiens) (P16473 whole entry, looked up): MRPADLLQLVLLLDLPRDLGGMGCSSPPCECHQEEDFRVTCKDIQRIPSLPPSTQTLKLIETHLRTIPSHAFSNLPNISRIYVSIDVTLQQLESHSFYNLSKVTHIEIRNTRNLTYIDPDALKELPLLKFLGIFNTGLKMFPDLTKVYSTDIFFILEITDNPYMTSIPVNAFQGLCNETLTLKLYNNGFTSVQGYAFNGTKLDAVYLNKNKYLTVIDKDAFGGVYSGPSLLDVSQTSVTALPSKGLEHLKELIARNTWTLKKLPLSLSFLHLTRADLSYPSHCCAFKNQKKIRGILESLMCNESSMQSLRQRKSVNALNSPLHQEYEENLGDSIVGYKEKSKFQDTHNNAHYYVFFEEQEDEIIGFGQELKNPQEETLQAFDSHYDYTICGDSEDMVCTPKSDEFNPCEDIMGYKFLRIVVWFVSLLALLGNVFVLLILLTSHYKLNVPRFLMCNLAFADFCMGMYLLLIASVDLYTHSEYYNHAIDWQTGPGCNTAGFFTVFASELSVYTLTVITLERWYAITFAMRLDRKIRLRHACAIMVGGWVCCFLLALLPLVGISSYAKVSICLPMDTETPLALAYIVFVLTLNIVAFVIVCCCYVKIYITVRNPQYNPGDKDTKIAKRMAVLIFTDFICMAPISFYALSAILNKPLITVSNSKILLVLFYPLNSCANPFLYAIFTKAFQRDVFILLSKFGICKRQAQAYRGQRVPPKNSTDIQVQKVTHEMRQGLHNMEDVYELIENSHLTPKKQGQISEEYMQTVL

For `CC/C=C\CCOC(=O)c1ccccc1O`, the Potency entry in [1], in test [6], in test [9], in test [10], in test [12] and in test [13] was “inactive” each time. In addition, in test [16], the Potency result is “inactive”. Further, the result in test [2], in test [3], in [4], in [5], in test [8] and in test [11] was inactive. The molecule was classed as inactive in [14]. The activity change, positive = activation in test [7] was 2.25%. In addition, the max response in test [15] was 19.1%.

With `c1ccc2c(CC3=NCCN3)cccc2c1`, the Potency result in [1], in test [6], in test [9], in [12] and in test [13] was “inactive” throughout. In addition, the molecule was called inactive in test [2], in test [3], in test [4], in [5], in test [17] and in test [18]. Also, the molecule was called inactive in test [8] and in test [11]. Further, in test [7], the activity change, positive = activation was 4.17% [at 42.5 µM]. Besides, in [15], the max response was -13.3%.

Turning to `CC1CCc2c(N3CCC(O)CC3)c(F)cc3c(=O)c(C(=O)O)cn1c23` (centres undefined), the Potency entry in test [1], in test [9], in test [10], in [12], in test [13] and in [16] was “inactive” throughout. Moreover, the molecule was classed as inactive in test [2], in [4], in test [19], in test [5], in test [17] and in test [20]. For the same molecule, the molecule was classed as inactive in test [18], in test [8] and in test [11]. For the same molecule, the activity change, positive = activation in test [7] is -17.9% [at 42.5 µM]. Moreover, the max response in [15] was -0.0801%.

Consider `Nc1nc(-c2ccccc2)c(Br)c(=O)[nH]1`, for which the Potency entry in test [1], in test [6], in test [9], in test [10], in test [12] and in test [13] was “inactive” throughout. The Potency result in test [16] was “inactive”. In addition, the outcome in test [2], in test [4], in [19], in test [17], in test [20] and in [18] was inactive. Besides, the outcome in test [8], in [11] and in [14] was inactive. Moreover, in test [7], the activity change, positive = activation is -6.57% [at 42.5 µM]. In test [15], the max response is -3.06%.

For `COc1cc2c(cc1OC)C(=O)C(CC1CCN(Cc3ccccc3)CC1)C2` (centres undefined), the Potency result in [1], in test [6], in test [12] and in [16] was “inactive” each time. Also, the molecule was called inactive in [2], in test [3], in test [19], in [5], in test [20] and in [18]. Besides, the result in [8], in test [11] and in test [14] was inactive. Besides, the activity change, positive = activation in [7] was 2.42% [at 42.5 µM]. Also, the Potency in test [9] is 21.3 µM (active); in test [13], 21.3 µM (active); in test [15], 23.9 µM (active).

Take `ONc1ccccc1`: the Potency in [1] was 60.5 µM (active). Besides, the outcome in test [2], in [3], in test [19], in test [5], in [17] and in test [18] was inactive. The molecule was classed as inactive in test [8], in test [11] and in test [14]. Also, the Potency result in test [6], in test [9] and in [13] was “inactive” in each case. Also, in [7], the activity change, positive = activation is 20.7% (active). Also, in [15], the max response was -13.8%.

In the case of `CCC(=O)c1c(O)cc(O)cc1O`, the Potency result in [1], in test [9], in [10], in test [13] and in [16] was “inactive” each time. Further, the call in test [2], in test [4], in test [19], in test [17], in [20] and in test [18] was inactive. In addition, the molecule was classed as inactive in [8], in test [11] and in [14]. Besides, in test [7], the activity change, positive = activation was -13.5% [at 42.5 µM]. Besides, the max response in test [15] is 11.1%.
